From PubChem BioAssay
Only a selection was taken, and hits are over-represented in it overall.
nsP2pro inh: CHIKV nsP2 protease inhibition, primary qHTS | FRET peptide cleavage, nsP2pro, fluorescence 1 h | Potency, µM (top dose mostly 24.9 µM), for the others: at the top dose activity change, negative = inhibition, most hits filed as inhibitors | hit rate 1.1% among 31,000; further: nearly all actives have a fitted effect of over 60% in size
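Enzyme 150 nM, substrate 2.5 uM (both final); Tris-HCl 10 mM pH 8.0 + 0.01% Tween 20; cpd up to 25 uM, 7 pts; 15 min preinc., 1 h RT; fluorescence ex 525/em 598.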
CHIKV nsP2 cell: inhibits CHIKV nsP2 protease in cells. shares compounds with nsP2pro inh. cell-based CHIKV nsP2 protease reporter assay. Potency, µM (series often up to 51.1 µM), without a hit: top-dose activity change, negative = inhibition, usual class: inhibitors. hit rate 10% among 450. AID 1964100; further: nearly all actives have a fitted effect of over 70% in size
NSP2 full ctr: selectivity test for CHIKV nsP2 protease inhibitors: full-length NSP2; shares compounds with nsP2pro inh; Full-length CHIKV NSP2 protease enzymatic counterscreen; Potency, µM (top dose mostly 50.7 µM), without a hit: top-dose activity change, negative = inhibition, hits mostly inhibitors; hit rate 39% among 410; further: nearly all actives have a fitted effect of over 65% in size
Furin counterscr: human furin inhibition, counterscreen for nsP2pro inhibitors | Potency, µM (top dose mostly 50.6 µM), inactives show at the highest dose activity change, negative = inhibition, usual class: inhibitors | AID 1964102 | hit rate 6% among 410 | Recombinant human furin enzymatic counterscreen, fluorogenic substrate | shares compounds with nsP2pro inh
Target sequence (P09958 whole entry, looked up): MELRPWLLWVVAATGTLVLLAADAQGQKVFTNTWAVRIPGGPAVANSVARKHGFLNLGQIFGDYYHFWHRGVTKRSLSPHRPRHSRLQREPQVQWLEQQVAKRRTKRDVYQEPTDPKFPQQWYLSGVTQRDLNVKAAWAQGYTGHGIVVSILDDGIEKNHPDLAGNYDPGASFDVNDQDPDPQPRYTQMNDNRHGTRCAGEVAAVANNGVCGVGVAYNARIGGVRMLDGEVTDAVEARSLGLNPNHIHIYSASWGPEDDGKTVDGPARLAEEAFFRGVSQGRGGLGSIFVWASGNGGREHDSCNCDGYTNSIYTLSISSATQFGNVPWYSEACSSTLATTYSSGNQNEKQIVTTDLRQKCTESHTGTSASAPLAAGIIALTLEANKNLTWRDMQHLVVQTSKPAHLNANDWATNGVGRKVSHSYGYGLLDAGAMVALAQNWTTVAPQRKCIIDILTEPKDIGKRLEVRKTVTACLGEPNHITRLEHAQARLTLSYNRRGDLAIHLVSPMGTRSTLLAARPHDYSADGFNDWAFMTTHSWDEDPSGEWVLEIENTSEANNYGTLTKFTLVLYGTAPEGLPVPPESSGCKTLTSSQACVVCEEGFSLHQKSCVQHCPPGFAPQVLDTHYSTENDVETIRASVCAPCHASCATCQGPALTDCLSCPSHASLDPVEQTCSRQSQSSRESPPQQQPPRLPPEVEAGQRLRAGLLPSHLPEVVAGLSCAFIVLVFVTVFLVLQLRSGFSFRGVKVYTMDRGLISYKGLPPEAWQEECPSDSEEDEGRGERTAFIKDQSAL
NS23 peptide cs: selectivity test for CHIKV nsP2 protease inhibitors: endogenous NS2/3 peptide; shares compounds with nsP2pro inh; Purified CHIKV nsP2 protease, endogenous NS2/3 peptide cleavage; Potency, µM (titrated, usually from 51 µM), for the others: at the top dose activity change, negative = inhibition, actives largely listed as inhibitors; hit rate 34% among 410; AID 1964103; further: nearly all actives have a fitted effect of over 55% in size
Papain counter: papain protease inhibition, counterscreen for nsP2pro inhibitors; AID 1964104; hit rate 5% among 410; Potency, µM (highest dose often 51 µM), for the others: top-dose activity change, negative = inhibition, actives largely listed as inhibitors; purified papain protease activity, enzymatic inhibition; shares compounds with nsP2pro inh
nsP2pro conf qHTS: confirmation of CHIKV nsP2 protease inhibitors. CHIKV nsP2 protease enzymatic activity, qHTS. AID 1964105. hit rate 43% among 410. shares compounds with nsP2pro inh. Potency, µM (doses to about 25.5 µM), for the others: at the top dose activity change, negative = inhibition, hits mostly inhibitors; further: nearly all actives have a fitted effect of over 75% in size
HCV NS3 4A cs: selectivity counter-screen for CHIKV nsP2 protease inhibitors: HCV NS3/4A. shares compounds with nsP2pro inh. HCV NS3/4A protease biochemical counterscreen. Potency, µM (titrated, usually from 50.9 µM), actives largely listed as inhibitors. hit rate 20% among 410. AID 1964106; further: nearly all actives have a fitted effect of over 55% in size
An asterisk follows results filed as active; i = inactive; u = inconclusive; x = no result shown; ! = not confirmed by another sample; [ ] = dose if it differs, or a comment. The call rests on the fitted dose curve. On the % scale 0 is the no-effect control and ±100 the full control effect; potency means the concentration at half of the fitted maximal effect.

SMILES | nsP2pro inh | others
O=C(O/N=C1\c2ccccc2-c2nc3ccccc3nc21)c1ccco1 | u | CHIKV nsP2 cell=1%;NSP2 full ctr=3.7µM*;Furin counterscr=-10%;NS23 peptide cs=u;Papain counter=2.6µM*;nsP2pro conf qHTS=3.2µM*;HCV NS3 4A cs=i
O=C(c1cccnc1)N1CCC2(CC1)OCCN(Cc1ccccc1)C2=O | -14%[39.2 µM]
O=C(NCc1c[nH]c2ncccc12)c1cccnc1 | 3%[39.2 µM]
NC(=O)C1CCN(c2nc(-c3ccc(OC(F)(F)F)cc3)cs2)CC1 | i
C[C@@H](N[C@H]1CCCC[C@@H]1NC(=O)c1ccc(Cl)cc1)c1cccc2ccccc12 | 4%
COc1ccccc1NC(=O)CCCOc1cc(=O)n(C)c2ccccc12 | -13%
O=C1CC(c2c(F)cccc2Cl)c2c(ccc3ccccc23)N1 (stereo unspecified) | -15%
CCCCCCCCCCCCCCCCCCCC(=O)O | u | CHIKV nsP2 cell=-23%;NSP2 full ctr=4.1µM*;Furin counterscr=-5%;NS23 peptide cs=-19%;Papain counter=21µM*;nsP2pro conf qHTS=2.8µM*;HCV NS3 4A cs=i
CCOC(=O)c1cccc(NC(=O)CCSCCc2ccccn2)c1 | -14%
CC(C)(C)OC(=O)N1CCN(c2cccc(NCc3ccc(-c4ccc(C#N)cc4)o3)c2)CC1 | -25%
Oc1cccc2cc(CNc3ccccc3F)cnc12 | i
COc1ccc(S(=O)(=O)Nc2ccc3n(c2=O)C[C@H]2C[C@@H]3CN(C(=O)c3ccccn3)C2)cc1 | -29%
COc1cccc(-n2c(=O)[nH]c3cc(Cl)n(-c4ccc(-c5cccc(OC)c5O)cc4)c3c2=O)c1 | -16%
CN1CCc2cc3c(cc2C1C1OC(=O)c2c1ccc1c2OCO1)OCO3 (stereo unspecified) | -11%
CC(=O)N1CCN(c2ccc(NCc3ccc(-c4ccc(Br)cc4)o3)cc2)CC1 | i
O=C1c2ccccc2NC(c2ccc(-c3ccc(C(F)(F)F)cc3)o2)N1O (stereo unspecified) | 10µM* | CHIKV nsP2 cell=21µM*;NSP2 full ctr=149%;Furin counterscr=-8%;NS23 peptide cs=11%;Papain counter=-14%;nsP2pro conf qHTS=35%;HCV NS3 4A cs=i
[N-]=[N+]=N[C@]1(CO)O[C@@H](n2ccc(=O)[nH]c2=O)[C@@H](O)[C@@H]1O | -16%
CCCCCCCCCC(=O)OCCN1CCN(CC/C=C2\c3ccccc3Sc3ccc(C(F)(F)F)cc32)CC1 | -7%
Cn1nc(C2CC2)cc1NC(=O)C(C)(C)C | -6%[39.2 µM]
CCOc1cc(CN2CCC(C(Cc3ccccc3F)N(C)C(=O)c3cccs3)CC2)ccc1O (stereo unspecified) | -2%
COc1ccc(NC(=O)CCc2ccnc(N3CCCC3)c2)c(OC)c1 | i
COc1ccc(CN2C3CC2CN(c2ccc(-c4cc(OCC(C)(C)O)cn5ncc(C#N)c45)cn2)C3)cn1 | -13%
Cc1cc(=O)[nH]c2nnc(SCc3ccc(Cl)cc3Cl)n12 | -15%
Cc1ccccc1Cn1c(C(=O)O)c(CNCc2cccc(F)c2)c2ccccc21 | -28%
Cc1ccc(S(=O)(=O)Nc2cc(SCC(=O)O)c(O)c3ccccc23)cc1[N+](=O)[O-] | x | CHIKV nsP2 cell=u;NSP2 full ctr=4.1µM*;Furin counterscr=-9%;NS23 peptide cs=2.6µM*;Papain counter=18µM*;nsP2pro conf qHTS=0.9µM*;HCV NS3 4A cs=i
SMILES | nsP2pro inh | others
Cc1cnc(-c2ccccc2C(C)C)nc1NCc1ccc(C2CCCNC2)cc1 (stereo unspecified) | 4%
O=C([C@H](Cc1ccc(O[S+](=O)([O-])c2cccc3cnccc23)cc1)N[S+](=O)([O-])c1cccc2cnccc12)N1CCN(Cc2ccccc2)CC1 | 4%
CC(C)(C)c1coc([C@@H]2COCCN2Cc2ccc(C(=O)O)cc2)n1 | -7%[39.2 µM]
Cc1nnc(-c2cnn(C)c2N)n1CCCc1ccncc1 | 0%
O=C(Cc1cccc(Cl)c1)N1CC(c2nc(Cc3ccccc3)no2)C1 | -8%
Cc1ccnc(NC(=S)N2CCNCC2)c1 | 3%
CNc1nc2c(s1)C(c1ccccc1F)CC(=O)N2 (stereo unspecified) | 1.6µM* | CHIKV nsP2 cell=8%;NSP2 full ctr=3.3µM*;Furin counterscr=-9%;NS23 peptide cs=4.6µM*;Papain counter=14%;nsP2pro conf qHTS=2.8µM*;HCV NS3 4A cs=u
CN(C(=O)c1cc2nc(-c3ccco3)cc(C(F)(F)F)n2n1)c1ccc(OC(F)(F)Cl)cc1 | -25%
Cc1c(Cl)cccc1NC(=O)Cn1c(CCC(=O)O)ccc1-c1cccs1 | 6%
CCOC(=O)c1noc2ncn(Cc3cccc(C#N)c3)c(=O)c12 | -13%
O=C(Cc1cc2c(cc1Cl)OCCO2)N[C@@H]1COCC[C@@H]1OCC1CC1 | i
C=CC1(C)CC(O)C(C(=C)C(=O)OC)C(O)C1C(=C)CO (stereo unspecified) | -19%
CCn1c(=O)cc(OCC(=O)NCc2ccccc2OC)c2ccccc21 | -7%
O=C(Nc1cccc(NC(=O)c2ccc(Br)o2)c1)c1ccccc1 | -11%
C[C@@H](Oc1cc(-n2cnc3ccc(OC4CCN(C)CC4)cc32)sc1C(N)=O)c1ccccc1C(F)(F)F | 199%
CCCCS(=O)(=O)c1oc(-c2cccs2)nc1S(=O)(=O)c1ccc(F)cc1 | u | CHIKV nsP2 cell=3.7µM*;NSP2 full ctr=5.8µM*;Furin counterscr=3%;NS23 peptide cs=8.2µM*;Papain counter=-9%;nsP2pro conf qHTS=5µM*;HCV NS3 4A cs=i
Cc1cccc(CNc2ccnc(-c3ccc4ccccc4c3)n2)c1 | -13%
CN(Cc1nccs1)C(=O)CC(c1ccccc1)c1cccc(Cl)c1 (stereo unspecified) | i
